hcDAF12 agonist = H. contortus DAF-12 activation, primary screen; activation, % at 6.8 µM; HEK293 hcDAF-12 lit1-tk-luc reporter, luminescence; 0% DMSO, 100% Δ7-dafachronic acid; 370,000 compounds, 1.4% hits;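 active means activation above the mean of all tested compounds plus 3 SD, cut at about 5.5% in these data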;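 further: 100% = response to 3 µM Δ7-dafachronic acid high control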
ssDAF-12 act = S. stercoralis DAF-12 activation, primary screen. HEK293 ssDAF-12/GRIP1 lit1-tk-luc reporter, luminescence; % of 3 µM dafachronic acid response. activation, % at 6.8 µM. 370,000 compounds, 1% hits;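 active means activation above the mean over all tested compounds plus 3 SD, cut at about 0.9% in these data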;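 further: 0% = DMSO-only wells and 100% = 3 µM delta7-dafachronic acid wells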
DAX1 inh-1 = inhibits human nuclear receptor DAX1; P51843; HEK293 Gal4-DAX1 luciferase reporter, luminescence; inhibition, % at 6.75 µM; 340,000 compounds, 0.99% hits; AID 504766;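 active means inhibition above the mean over all tested compounds plus 3 SD, cut at about 4.2% in these data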;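 further: 0% = DAX1-transfected cells with DMSO and 100% = empty-vector control cells with DMSO; inhibition shows as a rise in luminescence from relieved DAX1 repression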
Target sequence (P51843 207-470 limits assumed): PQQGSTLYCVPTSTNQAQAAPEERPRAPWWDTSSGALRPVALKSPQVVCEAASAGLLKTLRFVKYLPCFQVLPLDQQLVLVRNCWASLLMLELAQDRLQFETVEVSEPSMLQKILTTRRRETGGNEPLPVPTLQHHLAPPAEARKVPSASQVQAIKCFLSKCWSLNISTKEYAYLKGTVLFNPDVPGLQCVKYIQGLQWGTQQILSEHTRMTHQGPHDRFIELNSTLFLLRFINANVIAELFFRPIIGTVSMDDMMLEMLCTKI
SMARCA2 activ = SMARCA2 function activation, primary screen; MG213 cells, MMTV-luciferase reporter, dexamethasone, overnight; AID 652017; 370,000 compounds, 1% hits; activation, % at 9.1 µM; in the data active means activation above about 7.8%;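 further: 0% = vehicle wells and 100% = reference activator wells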
hgDAF12 agonist = activates the H. glycines DAF-12 receptor ligand-binding domain; activation, % at 6.8 µM; HEK293 GAL4-hgDAF12 UAS-luciferase reporter, agonist luminescence; normalized to butyrate control; 370,000 compounds, 1.8% hits; AID 687014;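 active means activation above a cutoff set at the mean of all screened compounds plus 3 SD, cut at about 10% in these data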;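 further: 0% = DMSO wells and 100% = sodium butyrate wells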
DAX1 inh-2 = DAX1 (NR0B1) inhibition, primary screen. HEK293T StAR-luciferase reporter, SF-1/DAX-1 repression relief. inhibition, % at 6.8 µM. 370,000 compounds, 1.1% hits. AID 652010;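 active means inhibition above the mean over all tested compounds plus 3 SD, cut at about 3.6% in these data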;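 further: 0% = DAX-1 cells with DMSO and 100% = cells lacking DAX-1 with DMSO; higher inhibition means more luminescence from relief of DAX-1 repression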
DAX1 inh confirm = confirmation of human DAX1 (NR0B1) inhibitors; HEK293T StAR-promoter luciferase reporter, SF-1/DAX-1 repression; shares compounds with DAX1 inh-2; inhibition, % at 6.8 µM; 2,400 compounds, 87% hits; AID 652134;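 active means inhibition above the average of every tested compound plus 3 SD, cut at about 3.8% in these data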;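 further: 0% = DAX-1 cells with DMSO and 100% = no DAX-1 control cells with DMSO; active compounds raise luminescence by relieving repression of the StAR reporter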
Target sequence (P51843 whole entry, looked up): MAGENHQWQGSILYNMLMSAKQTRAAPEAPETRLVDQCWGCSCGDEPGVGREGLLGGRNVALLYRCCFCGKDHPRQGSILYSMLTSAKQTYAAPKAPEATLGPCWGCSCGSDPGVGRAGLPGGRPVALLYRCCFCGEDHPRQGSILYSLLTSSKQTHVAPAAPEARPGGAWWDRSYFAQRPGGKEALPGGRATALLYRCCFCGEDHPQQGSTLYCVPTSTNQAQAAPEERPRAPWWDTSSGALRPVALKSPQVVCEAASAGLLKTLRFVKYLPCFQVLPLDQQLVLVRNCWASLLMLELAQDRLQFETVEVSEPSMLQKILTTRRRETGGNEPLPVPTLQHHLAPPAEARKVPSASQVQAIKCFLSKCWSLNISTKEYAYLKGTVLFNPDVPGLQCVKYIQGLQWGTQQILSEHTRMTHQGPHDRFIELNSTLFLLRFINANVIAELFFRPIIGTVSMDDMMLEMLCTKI
SF1 AF2mut Luc = nonselective inhibitor or artifact in SF-1 mutant DAX1 counter-screen; inhibition, % at 6.8 µM; AID 652136; 2,400 compounds, 78% hits; shares compounds with DAX1 inh-2; HEK293 StAR-luciferase, SF-1 AF2 mutant, luminescence;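 active means inhibition above the mean of all tested compounds plus 3 SD, cut at about 3% in these data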;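 further: 0% = DAX-1 transfected cells with DMSO and 100% = cells without DAX-1 with DMSO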
The depositor's hits bear a star; nt = no result shown. Rows were chosen to be rich in hits. Some 4.8% of all compounds tested hit in one or more screens of this group.

SMILES	hcDAF12 agonist	ssDAF-12 act	DAX1 inh-1	SMARCA2 activ	hgDAF12 agonist	DAX1 inh-2	DAX1 inh confirm	SF1 AF2mut Luc
CCc1cc2c(nc1CC)CCCN2Cc1ccccc1C(F)(F)F	-0.8	-1.9	nt	-3.6	-1.9	-2.5	nt	nt
C/C(Cc1ccccc1)=N\NC(=O)c1ccccn1	3.4	0.0	1.7	4.9	12.3*	8.5*	2.9	1.2
CCc1nc(N[C@@H](Cc2c[nH]c3ccccc23)C(=O)O)c2oc3ccccc3c2n1	3.3	-0.2	-0.1	-2.7	2.9	-0.2	nt	nt
COc1ccc(CCNC(=O)c2cc3ccccn3n2)cc1	-1.1	-0.8	nt	6.1	-2.2	0.2	nt	nt
O=C(CNC(=O)c1cccs1)Nc1ncccc1O	1.9	-0.7	0.3	-0.4	0.4	4.5*	3.1	2.4
Cc1cccc(C(=O)N/N=C/c2ccoc2)c1	-0.8	-1.0	-0.1	5.5	3.5	0.7	nt	nt
CCn1ccc(C(=O)Nc2ncc(C)s2)n1	2.9	0.2	1.2	5.1	7.7	8.9*	9.4*	4.4*
O=C1c2ccccc2C(=O)N1CCCCON1C(=O)c2ccccc2C1=O	-0.7	-1.9	0.2	3.9	2.6	0.8	nt	nt
Cc1ccn(CC(=O)N2CCCC(C(=O)c3cccc4ccccc34)C2)n1 (stereo unspecified)	-1.8	-1.6	-0.7	-1.2	2.5	0.0	nt	nt
CC(=O)CCN1CCSCCS1(=O)=O	-2.0	-1.1	nt	0.5	-1.9	-1.1	nt	nt
C=CCN1CC(COCCCC)Oc2ccc(Cl)cc2S1(=O)=O (stereo unspecified)	1.6	-0.6	nt	-4.9	0.4	-0.1	nt	nt
CCOC(=O)[C@@]12CCCC3=C1N(CCC3)C(=O)[C@H]2CC(=O)N1CCSCC1	-3.0	-1.7	nt	0.6	-1.3	0.3	nt	nt
O=C(Cc1ccccc1)Nc1ccc(NC(=O)C2CCCCC2)nc1	-2.5	-1.8	-0.8	-0.5	0.7	-1.4	nt	nt
CCOC(=O)c1cnc2ccccc2c1NCCO	-1.6	-1.0	-0.6	0.2	-0.4	-0.3	nt	nt
COc1cc(C2N=C(c3ccccc3)NO2)cc(Br)c1O (stereo unspecified)	0.8	-0.1	-0.6	3.8	3.6	-0.2	nt	nt
CCOc1cc(/C=N/NC(=O)c2ccccn2)ccc1OC(=O)c1ccc(F)cc1	1.4	-0.3	1.2	3.1	8.9	6.1*	2.0	4.7*
CCc1ccc(OCC(=O)O/N=C(\N)c2ccncc2)c(Br)c1	5.2	0.4	1.8	4.7	12.2*	7.6*	7.0*	4.8*
Oc1c(C2=NCCNC(C(F)(F)F)=C2)ccc2ccccc12	3.5	0.9	2.0	7.4	19.1*	4.7*	6.5*	4.6*
CCCCCCC12C(=Cc3cc(C)ccc31)c1ccccc1C(CC(=O)NCc1ccccc1)N2C(=O)OC (stereo unspecified)	0.8	-0.5	nt	-9.3	-0.7	0.0	nt	nt
CNC(=O)COc1ccc(C=O)cc1OC	2.0	-0.5	-0.5	0.0	-1.2	-0.2	nt	nt
O=C(CNC(=O)c1cn2ccccc2n1)Nc1ccc(F)c(F)c1	2.4	0.2	3.1	6.0	8.7	6.2*	8.5*	5.7*
O=C(NCCc1cccc(Cl)c1)c1ccc2c(c1)OCO2	5.6*	0.7	-1.1	3.3	10.2	11.2*	13.4*	6.8*
C[C@H]1C2CC(OC(=O)Nc3ccccc3C(F)(F)F)C(C2)[C@H]2CCCCN21 (stereo partly specified)	-0.2	-0.7	nt	-1.7	0.6	0.8	nt	nt
O=C(CCS(=O)(=O)c1ccccc1)Nc1ccc(F)cc1Cl	-2.4	-1.1	nt	-2.9	1.7	-0.3	nt	nt
COc1ccc(C(=O)N(C)[C@H]2C[C@H]3c4[nH]c5c(-c6ccccc6)cccc5c4CCN3C(=O)[C@H]2[C@H](C)O)cc1	0.6	-0.9	nt	-1.9	-4.2	0.5	nt	nt
SMILES	hcDAF12 agonist	ssDAF-12 act	DAX1 inh-1	SMARCA2 activ	hgDAF12 agonist	DAX1 inh-2	DAX1 inh confirm	SF1 AF2mut Luc
O=C(C[C@H]1C[C@H](C(=O)N2CCOCC2)[C@@]2(CCC3CCCC3)c3[nH]c4cc(-c5ccco5)ccc4c3CCN2C1=O)NCCc1ccccn1	-1.8	-1.3	-1.1	1.8	-3.0	4.6*	-1.2	-1.1
CN1CCCCC(NC(=O)C23CC4CC(CC(C4)C2)C3)C1=O (stereo unspecified)	0.1	-1.2	nt	-3.3	-0.2	0.3	nt	nt
CC(C)Oc1ccc(S(=O)(=O)N2CCCCC2)cc1NC(=O)CN1C(=O)NC(C)(C2CC2)C1=O (stereo unspecified)	-0.6	-1.5	-0.1	-5.0	-2.1	4.7*	0.6	1.9
O=C(NN=Cc1ccccc1Cl)c1ccccc1	2.0	0.3	4.1	4.2	12.4*	5.2*	13.5*	6.9*
O=c1[nH]c(N/N=C\c2ccc3c(c2)OCO3)nc2ccccc12	3.9	0.6	2.8	6.0	13.1*	4.9*	6.5*	3.3*
Cc1ccc(C)c(Cn2nnc(C(=O)Nc3ccc4c(c3)OCCO4)c2N)c1	-1.1	-0.4	0.3	3.6	1.3	4.6*	3.4	3.6*
O=S(=O)([N-]c1nc2ccccc2nc1-[n+]1ccccc1)c1ccccc1	-1.7	-0.9	0.4	-3.9	0.0	0.0	nt	nt
O=C(COC(=O)c1ccc(O)cc1O)c1ccc(Cl)cc1	2.4	-0.9	0.8	3.4	5.7	5.8*	5.4*	2.7
Cc1ccccc1Nc1nc(N)nc(CSc2ccc(F)cc2)n1	5.1	0.5	7.5*	3.0	11.6*	6.7*	11.2*	4.6*
CCOc1ccc2nc(SCc3ccc(F)cc3)sc2c1	-0.2	-1.1	0.5	1.0	2.7	-0.4	nt	nt
O=C(N/N=C/c1ccc([N+](=O)[O-])cc1)c1cnccn1	0.0	-1.6	nt	-3.3	0.6	0.7	nt	nt
CN(C)c1cccc(C(=O)N/N=C/c2ccccc2F)c1	3.6	0.3	-2.3	-1.8	12.1*	8.5*	8.7*	1.0
N/C(=N\OC(=O)c1cccc(C(F)(F)F)c1)c1cnccn1	4.3	0.0	0.9	5.2	11.0*	5.2*	7.3*	5.9*
O=C(N/N=C\c1ccoc1)c1ccco1	3.5	-0.6	2.1	2.1	7.8	6.6*	2.5	2.4
CCc1nnc(NC(=O)C2COc3ccccc3O2)s1 (stereo unspecified)	1.7	-0.2	1.6	2.0	7.6	4.5*	6.3*	4.0*
COC(=O)[C@H]1C[C@@]2(O)CN(S(=O)(=O)c3ccc(C)cc3)C[C@@]2(OC(=O)NCc2ccc(OC)c(OC)c2)C[C@H]1C(=O)OC	-1.1	-0.7	1.0	-2.6	0.9	5.5*	1.0	-0.1
CC(C)[C@H](NC(=O)c1ccco1)C(=O)N1CCC[C@H]1C(=O)NCc1ccccc1	2.5	-1.2	nt	-1.8	-0.5	1.7	nt	nt
Cc1ccc2cc3cc(C(=O)NC4CCCCC4)oc3nc2c1	-0.9	-0.9	0.0	0.4	1.1	5.5*	0.9	0.3
Cc1nc2ccc(NC(=O)C3=NN(C)C(=O)CC3)cc2s1	0.8	-0.8	1.2	-0.4	0.1	7.5*	2.0	3.4*

From PubChem BioAssay
